High-throughput results from PubChem BioAssay.
Shown is part of a subset that was picked to be rich in hits.
RT RNaseH block = inhibitors of HIV-1 reverse transcriptase RNase H; P04585; RT-RNase H RNA/DNA duplex cleavage, fluorescence; inhibition, % at 10 µM; 65,000 tested, 1.9% active; in the data active = inhibition above about 50%
RmlCD inh mix = RmlC/RmlD inhibition, mixture screen. 110,000 tested, 0.39% active. AID 1532. inhibition, % at 5.5 µM. RmlC/RmlD coupled enzyme inhibition, 384-well mixture HTS; in the data active = inhibition above about 30%, passing the limit was not always enough
Each line names hits and unclear results; the compound was inactive in the other large screens.

CC(C(=O)N1CCCc2ccccc21)N1CCN(S(=O)(=O)c2ccccc2F)CC1 (stereo not drawn)	none (no result: RT RNaseH block)
COc1ccc(-n2c(-c3ccco3)n[nH]c2=S)cc1	RT RNaseH block 57
CCCCCNC(CC(=O)Nc1ccc(OC)cc1)C(=O)O (stereo not drawn)	none (no result: RmlCD inh mix)
Nc1c(C(=O)NC2CCCCC2)c2nc3ccccc3nc2n1/N=C/c1ccco1	none (no result: RmlCD inh mix)
Cc1ccc(S(=O)(=O)NCCOC(=O)Nc2sc(=S)n(C)c2C)cc1	RT RNaseH block 50.1
COc1ccccc1NC(=O)c1sc2ncn(Cc3ccc(C)cc3)c(=O)c2c1C	none (no result: RT RNaseH block)
CCC(Sc1ccc(C(=O)O)cc1)C(=O)O (stereo not drawn)	RT RNaseH block 57
COP1(=O)C=C[C@H](N(Cc2ccccc2)S(=O)(=O)c2ccccc2[N+](=O)[O-])[C@@H](C)O1 (stereo partly drawn)	none (no result: RT RNaseH block)
O=C(COc1ccc2c(c1)OCO2)Nc1ccc2c(c1)oc1ccccc12	RT RNaseH block 59
Clc1ccc(-c2nn3c(Cn4cnc5ccccc54)nnc3s2)c(Cl)c1	RT RNaseH block 71 (no result: RmlCD inh mix)
Cc1nn(C)c(Oc2ccc(Cl)cc2)c1C(=O)Nc1ccc(F)cc1F	none (no result: RT RNaseH block)
Cc1cc(C)n(CCc2nc(-c3ccco3)cs2)n1	none (no result: RT RNaseH block)
CC1CCCC(n2c(=S)[nH]c3ccccc3c2=O)C1C (stereo not drawn)	none (no result: RT RNaseH block)
Cc1cccn2c(=O)c3cc(C(=O)NC(C)C)c(=N)n(Cc4ccncc4)c3nc12	none (no result: RmlCD inh mix)
COCCNC(=O)c1c(N)n(/N=C/c2cccs2)c2nc3ccccc3nc12	none
Cc1c(Cc2ccccc2)sc(NC(=O)Cc2ccccc2)c1C(N)=O	none (no result: RT RNaseH block)
CC1CCCCN1C(=O)Cn1cc(/C=C2/C(=O)Nc3ccccc32)c2ccccc21 (stereo not drawn)	none (no result: RT RNaseH block)
O=C(c1cc2c(=O)oc3ccccc3c2s1)N1CCN(c2ccccn2)CC1	none (no result: RmlCD inh mix)
NC(=O)c1c(-c2cccs2)csc1N	RT RNaseH block 80.2
COc1ccc2nc3oc(C(=O)N4CCC(C(N)=O)CC4)cc3cc2c1	RmlCD inh mix 33.7
CCn1c(=O)c(C(=O)Nc2nc3ccccc3[nH]2)c(O)c2ccccc21	RT RNaseH block 75
O=C(Nc1c(C(=O)O)oc2ccc(Br)cc12)c1ccccc1	none
CCOc1cc2c(cc1OCC)C(c1cc(OC)c(O)c(OC)c1)NCC2 (stereo not drawn)	none (no result: RmlCD inh mix)
CC(C)c1nnc(NC(=O)c2c(O)c3cccc4c3n(c2=O)CC4)s1	none (no result: RmlCD inh mix)
O=C(CCC(=O)c1ccc(F)cc1)Nc1cc(Cl)cc(Cl)c1	none (no result: RT RNaseH block)
CCC(Sc1nc(C)cc(C)n1)C(=O)O (stereo not drawn)	none
CCc1nnc(NC(=O)NCN2C(=O)C3C4C=CC(C4)C3C2=O)s1 (stereo not drawn)	none
Clc1ccc(CNCCC2=CCCCC2)cc1	none (no result: RT RNaseH block)
Cn1c(C(=O)NCC2CCCO2)cc2c(=O)n(C)c3ccccc3c21 (stereo not drawn)	none
O=c1nc2n(c3sc4c(c13)CCC4)Cc1ccccc1-2	none (no result: RmlCD inh mix)
CCOC(=O)c1ccccc1NC(=O)Cn1cnc2c(cnn2-c2ccccc2)c1=O	none
CCCNc1cc(C)c(C#N)c2nc3ccccc3n12	none (no result: RT RNaseH block)
COC(=O)Cc1cc(=O)[nH]c(/N=C(/NC(=O)c2ccccc2)Nc2ccccc2C)n1	RT RNaseH block 53 (no result: RmlCD inh mix)
CCS(=O)(=O)N1CCN(c2nc(-c3ccccc3)cs2)CC1	RT RNaseH block 56
COc1ccccc1NC(=O)c1sc2ncn(Cc3cccc(C)c3)c(=O)c2c1C	RmlCD inh mix 66 (no result: RT RNaseH block)
Cc1sc2nc(SCC(=O)NCc3ccco3)n(Cc3ccccc3)c(=O)c2c1C	none (no result: RT RNaseH block)
Cc1cccn2c(=O)c3cc(C(=O)NCC4CCCO4)c(=N)n(Cc4cccnc4)c3nc12 (stereo not drawn)	RmlCD inh mix 37
Fc1ccc(-n2nnc(-c3ncc[nH]3)n2)cc1	none (no result: RT RNaseH block)
Cc1nc2ccc(C(=O)O)cc2c2c1CC(C)S2 (stereo not drawn)	RT RNaseH block 63
COCCN1CCn2c(nc3cc(NC(=O)NC4CCCCC4)ccc32)C1	RmlCD inh mix 59
CCOC(=O)Cn1c(=O)oc2cc(S(=O)(=O)Nc3cc(OCC)ccc3OCC)ccc21	none
Cc1ccc(OC2=NS(=O)(=O)c3ccccc32)cc1	none (no result: RT RNaseH block)
O=C(c1cc2c(=O)oc3ccccc3c2s1)N1CCN(c2ncccn2)CC1	none (no result: RmlCD inh mix)
Cc1cc(NC(=O)CSc2nc(C(C)C)nc3sc(C)c(C)c23)no1	none
CCCCn1c(SCC(N)=O)nc2ccc(N3CCOCC3)cc2c1=O	none (no result: RT RNaseH block)
CN1Cc2cc(C(=O)c3cc(Cl)cc(CSc4ncccn4)c3O)cnc2NC1=O	RT RNaseH block 59
CCO[C@H]1OC(C(N)=O)=C[C@@H](C(C)(C)C)[C@@H]1CCCO	none (no result: RT RNaseH block)
CCOC(=O)c1sc2nc(-c3ccco3)c3c(c2c1N)CC(C)(C)OC3	RT RNaseH block 90
CS(=O)(=O)N1CCN(c2nc(-c3ccccc3)cs2)CC1	none
O=C1CC(C(=O)N2CCOCC2)C2(CCCC2)O1 (stereo not drawn)	none
